WRN inhibitor: qHTS for Inhibitors of WRN Helicase | Bifunctional 3'-5' exonuclease/ATP-dependent helicase WRN (Homo sapiens), Q14191 | WRN helicase unwinding, fluorescent forked duplex, kinetic | hit rate 0.46% among 360,000 | Potency, µM (doses to about 114 µM), actives largely listed as inhibitors | AID 651768, 2012; further: nearly all actives have a fitted effect of over 55% in size
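Enzyme (20 nM final) and test compound sit together 15 min at room temperature before substrate addition. Substrate is a single-forked duplex oligonucleotide (100 nM) labelled with fluorophore and quencher, with 2 mM ATP; helicase unwinding raises red fluorescence, read kinetically.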
FEN1 inhibitor: qHTS Assay for the Inhibitors of Human Flap endonuclease 1 (FEN1); P39748; Recombinant FEN1 flap cleavage, fluorescence, 15 min; hit rate 0.35% among 390,000; Potency, µM (titrated, usually from 114 µM), hits mostly inhibitors; further: nearly all actives have a fitted effect of over 65% in size
Target sequence (P39748 whole entry, looked up): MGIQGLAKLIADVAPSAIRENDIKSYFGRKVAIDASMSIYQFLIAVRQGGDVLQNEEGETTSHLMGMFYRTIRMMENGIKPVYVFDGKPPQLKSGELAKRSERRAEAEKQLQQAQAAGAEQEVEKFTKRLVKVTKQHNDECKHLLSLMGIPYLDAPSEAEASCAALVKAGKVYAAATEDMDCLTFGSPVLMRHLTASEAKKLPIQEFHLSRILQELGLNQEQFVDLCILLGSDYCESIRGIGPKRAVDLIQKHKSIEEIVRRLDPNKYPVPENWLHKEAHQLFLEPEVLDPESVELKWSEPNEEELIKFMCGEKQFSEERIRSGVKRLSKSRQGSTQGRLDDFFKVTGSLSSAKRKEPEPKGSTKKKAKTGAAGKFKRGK
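Steps: FEN1 (10 nM) dispensed; compound added by pin tool; 15 min at room temperature; substrate added to 50 nM final; reads at 0 min and 15 min; data normalized and fitted (four-parameter Hill).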
POLH inh: qHTS for Inhibitors of Polymerase Eta; hit rate 1.2% among 390,000; recombinant Pol eta, fluorescent DNA replication assay; Potency, µM (doses to about 114 µM), actives largely listed as inhibitors; AID 588591, 2011; DNA polymerase eta (Homo sapiens), Q9Y253
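Fluorescent replication assay: 50 nM final substrate added after a 15 min room-temperature compound preincubation with 10 nM enzyme. Signal taken at 0 min and again at 10 min.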
Pol kappa inh: qHTS for Inhibitors of Polymerase Kappa; DNA polymerase kappa (Homo sapiens), Q9UBT6; purified Pol kappa, fluorescent DNA synthesis assay, 10 min; Potency, µM (top dose mostly 107 µM), actives largely listed as inhibitors; hit rate 0.53% among 400,000
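Kinetic fluorescence readout at 0 and 10 min followed reaction start with substrate at 50 nM final. Beforehand, enzyme (10 nM Pol kappa) stood 15 min with compound at room temperature; buffer-only wells were negative controls.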
Pol beta inh: qHTS Assay for Inhibitors of DNA Polymerase Beta; Pol beta primer extension/strand displacement, fluorescence kinetic; Potency, µM (doses to about 114 µM), usual class: inhibitors; hit rate 1.3% among 340,000
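Curves were derived by four-parameter Hill fits of normalized qHTS data. The kinetic fluorescent primer-extension read was taken at 0 and 10 min after 50 nM substrate, following a 15 min room-temperature preincubation of 10 nM enzyme with compounds.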
POLI inh: qHTS for Inhibitors of Polymerase Iota; Pol iota fluorescent replication assay, 10 min; Potency, µM (highest dose often 115 µM), actives largely listed as inhibitors; hit rate 1% among 390,000; AID 588590, 2011
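Pol iota at 10 nM preincubated 15 min with compounds at room temperature; reaction started with fluorescent substrate, 50 nM final. Fluorescence read kinetically at 0 and 10 min; buffer-only wells as negative control.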
Large screens that a line does not name were inactive. Shown are actives, neighbours in structure and some others; about 2.4% of the full set was active somewhere. The call rests on the fitted dose curve; in most records, active means well fitted curve in the direction sought with a large enough effect; inconclusive means small, poorly fitted or top-dose-only effect, or another doubt; inactive means no such curve, though single readings can be large; an effect the other way counts as inactive or inconclusive.

O=C(COC(=O)c1c2c(nc3ccccc13)/C(=C/c1cccc([N+](=O)[O-])c1)CCC2)NC1CCS(=O)(=O)C1 (configuration not stated)	none
CS(=O)(=O)N1CCc2cc(C(=O)Nc3cccc(F)c3)ccc21	none (no result: WRN inhibitor)
CCN(CC)c1ccc(/C=C(\C#N)C(=O)NCc2ccco2)cc1	none (no result: WRN inhibitor, FEN1 inhibitor, POLH inh, Pol kappa inh, POLI inh)
O=C(O)c1cc(N=Nc2ccc(-c3ccc(N=Nc4ccc(O)c(C(=O)O)c4)cc3)cc2)ccc1O	Pol kappa inh 5.97µM (no result: WRN inhibitor, FEN1 inhibitor, POLH inh, Pol beta inh, POLI inh)
CCCNC(=O)C1=CC(c2ccc3c(c2)OCO3)=NS(=O)(=O)N1C	none (no result: WRN inhibitor)
CCOC(=O)/C=C1\SCC(=O)N1CC(O)CN1C(=O)CS/C1=C\C(=O)OCC	none
O=C(COC(=O)CNC(=O)c1ccccc1F)Nc1ncc(Cl)cc1Cl	POLH inh 50µM, POLI inh inconclusive (no result: Pol beta inh)
COc1ccc(Cl)c(Cn2cnc3c(cnn3C(C)(C)C)c2=O)c1	none (no result: WRN inhibitor, POLH inh, Pol beta inh)
C=CCn1c(SCC(C)=O)nc2scc(-c3ccco3)c2c1=O	WRN inhibitor inconclusive, FEN1 inhibitor inconclusive, POLH inh 40µM, Pol kappa inh inconclusive, Pol beta inh 10µM, POLI inh inconclusive
COc1ccc(CC(=O)OCC(=O)Nc2ncc(Cl)c(C)c2Cl)cc1	POLH inh 20µM, POLI inh inconclusive (no result: Pol beta inh)
O=C(O)CCC(=O)N1N=C(c2ccco2)CC1c1cccs1 (configuration not stated)	Pol beta inh inconclusive
Cc1ccc(C)c(S(=O)(=O)Nc2cc(SCC(=O)O)c(O)c3ccccc23)c1	WRN inhibitor 18µM, FEN1 inhibitor 56µM, POLH inh 22µM, Pol beta inh 79µM, POLI inh 8.9µM
CC/C=C/[C@@H](c1ccccc1)[C@H](C)C(O)CC(=O)SC(C)(C)C (some centres not stated)	none (no result: WRN inhibitor, POLH inh, Pol beta inh)
Cc1cc(C)n(C(CC(=O)N2CCc3ccccc3C2)C(=O)O)n1 (configuration not stated)	Pol kappa inh inconclusive, Pol beta inh inconclusive, POLI inh 79.4µM
Cc1ccc(CN2C(=O)c3ccccc3CC2(C)C(=O)NC2CCCCC2)cc1 (configuration not stated)	POLI inh inconclusive (no result: WRN inhibitor, POLH inh)
Cc1ccc(-c2nn(C)c(=O)c3ccccc23)cc1S(=O)(=O)NCCN1CCOCC1	POLH inh inconclusive, POLI inh inconclusive
CN(C)C(CNS(=O)(=O)c1cc([N+](=O)[O-])ccc1Cl)c1ccco1 (configuration not stated)	POLH inh 50µM, POLI inh inconclusive (no result: Pol beta inh)
CCN(CC)c1ccccc1/C=C/[n+]1ccc(CCCCI)c2ccccc21	FEN1 inhibitor inconclusive, Pol kappa inh 50µM, POLI inh inconclusive (no result: WRN inhibitor, POLH inh, Pol beta inh)
Nc1ccc2cccnc2c1	none (no result: WRN inhibitor, POLH inh, Pol beta inh)
Cc1ccc(OCc2nc(-c3ccc(C(=O)N4CCN(c5cc(Cl)ccc5C)CC4)cc3)oc2C)cc1	none (no result: WRN inhibitor)
O=c1c2nncn2ccn1-c1ccc(F)c(F)c1	Pol beta inh 32µM (no result: WRN inhibitor)
COc1c2ccc(OCC/C(C)=C/C(=O)C=C(C)C)cc2nc2occc12	POLH inh 45µM, POLI inh inconclusive (no result: Pol beta inh)
CCc1nnc2c(Nc3cccc(F)c3)nc3ccc(C(=O)c4ccccc4)cc3n12	none (no result: WRN inhibitor)
CC(C)c1nnc(NC(=O)c2nc(S(=O)(=O)Cc3ccc(F)cc3)ncc2Cl)s1	POLI inh inconclusive
COc1cc(C(=O)NCC(=O)OCC(=O)Nc2ncc(Cl)cc2Cl)cc(OC)c1OC	none
COc1ccc(/C=C/c2sc3ccccc3[n+]2CCCCI)cc1OC	POLI inh inconclusive (no result: WRN inhibitor, POLH inh, Pol beta inh)
CC(=O)c1c(C)nc(-c2ccc(Cl)cc2)nc1N	none
CCCc1ccc(C(=O)O)cc1	none (no result: WRN inhibitor, FEN1 inhibitor, POLH inh, Pol beta inh, POLI inh)
O=C1NC(c2ccccc2)=N/C1=C/c1ccco1	Pol kappa inh inconclusive, Pol beta inh 28µM
O=C1NC(=S)N/C1=C/c1ccc(-c2c(Br)cc([N+](=O)[O-])cc2Br)o1	Pol beta inh 8.9µM (no result: WRN inhibitor, FEN1 inhibitor, POLH inh, Pol kappa inh, POLI inh)
CN(c1ccccc1)S(=O)(=O)c1nnc(NC(=O)COc2ccccc2)s1	POLH inh inconclusive, Pol beta inh inconclusive, POLI inh 79µM
CCC(C)C(NC(=O)OC(C)(C)C)C(=O)NC1COC2CC(n3ccc(=O)[nH]c3=O)OC12 (configuration not stated)	POLI inh inconclusive (no result: WRN inhibitor, POLH inh, Pol beta inh)
OCC1O[C@H]([S-])[C@H](O)[C@@H](O)[C@@H]1O.[Au+] (some centres not stated)	Pol kappa inh 5.32µM (no result: WRN inhibitor, FEN1 inhibitor, POLH inh, Pol beta inh, POLI inh)

Source: PubChem (National Center for Advancing Translational Sciences (NCATS))
